# Columns and labels:
# Test in all cases: PBM binding z-score (relative to random genomic background probes); higher = stronger binding; sequences stand for … in GC…GCGATTGACAGCGTAGAATGAAGG
# [1] = system: RARb homodimer (NR concentration 270 nM)
# Summary of the method: (§1)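 Random background probes are the reference for binding z-scores. These scores derive from regression-normalized fluorescence on custom Agilent 4×180K protein-binding microarrays incubated 1 h with ligand-free nuclear receptor dimers. Binding was detected with antibodies against each partner (one per run).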
# [2] = system: RARg:RXRa (NR concentration 270 nM, RXRa partner concentration 90 nM)
# Summary of the method: as §1
# [3] = system: RARg homodimer (NR concentration 270 nM)
# Summary of the method: as §1
# [4] = system: RXRa DBDmut IVT, anti-RXR (DBD mutation: RXRa K156A/R161A, NR concentration 90 nM)
# Summary of the method: as §1
# [5] = system: RXRa homodimer (NR concentration 180 nM)
# Summary of the method: as §1
# [6] = system: THRa:RXRa (NR concentration 90 nM, RXRa partner concentration 90 nM)
# Summary of the method: as §1
# [7] = system: THRa homodimer (NR concentration 90 nM)
# Summary of the method: as §1
# [8] = system: VDR homodimer (NR concentration 270 nM)
# Summary of the method: as §1
Sequence,PBM binding z-score [1],PBM binding z-score [2],PBM binding z-score [3],PBM binding z-score [4],PBM binding z-score [5],PBM binding z-score [6],PBM binding z-score [7],PBM binding z-score [8]
CCACACAGGTGAGAAGGTAACTCAGCCTCGATTA,0.713,0.766,0.648,0.395,0.675,0.428,0.324,-0.221
TCTGGTAGATCAACAGGAGGTTAAGAAAGATCGA,0.385,0.66,0.298,0.299,0.827,0.849,-0.374,0.00452
ACAGCCAGGTGAGTGAAGGTAACTCAGCTGGACG,-0.424,-0.155,-0.0105,-0.98,-0.177,1.46,-0.534,-0.751
ACAACGAGGGCACGCTGAGTTGATAGCAGAGTAG,0.921,2.12,2.44,2.16,1.24,1.75,-0.067,2.04
GGAACGAGGGCAATTTGATAGCAGAGTTTGATGG,0.804,1.04,1.25,1.74,0.881,0.709,-0.191,0.777
CCATACGGGTCACGAGGTTATAGCACGACGAGCG,3.99,6.02,5.35,1.27,7.38,3.55,1.09,2.45
CCTACTGGGCCATCAGGTCATGGATATCAACGTT,2.95,2.25,2.22,-0.124,1.66,3.47,3.47,0.959

# Reference: the supplement of paper PMC6555819
